The values that follow come from PubChem BioAssay (Tox21).

“And” between values parts separate entries of the source, which are not always exact repeats. Equal entries are not always repeated. Records with an inconclusive call do not appear. The source made the active and inactive calls. Unless noted, the call rests on the fitted dose curve; in most records, active means well fitted curve in the direction sought with a large enough effect in the repeat runs; inconclusive means weak or mixed curves; inactive means no such curve, though single readings can be large; an effect the other way counts as inactive or inconclusive.

A short description of test [1]: qHTS assay to identify small molecule agonists of the estrogen receptor beta (ER-beta) signaling pathway - cell viability counter screen (AID 1259380). Further: nearly all actives have a fitted effect of over 30% in size. Further: potency means the concentration at half of the fitted maximal effect. The gist of the method: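 Measured: luminescence from CellTiter-Glo after 30 min at room temperature, added to wells already read for the LiveBLAzer FRET reporter (2 hr substrate); ER-beta-UAS-bla HEK293T cells had 16 hr compound treatment at 37C, 5% CO2.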

A short description of test [2]: qHTS assay to identify small molecule antagonists of the estrogen receptor beta (ER-beta) signaling pathway - cell viability counter screen (AID 1259382).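 Further: HEK293T cells carrying ER-beta-UAS-bla reporter stimulated with estradiol; series mostly up to about 92 µM; nearly all actives have a fitted effect of over 55% in size.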 The gist of the method: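 Readout: luminescence, CellTiter-Glo, same wells as bla assay. System: ER-beta-UAS-bla GripTite HEK293T, 2% charcoal-stripped FBS. Exposure: compounds plus 1nM 17-beta-estradiol, 16 hr, 37C.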
(In general: Quantitative high-throughput screening tests each substance at several concentrations.)

Test [3] has as its target Estrogen receptor (Homo sapiens) (UniProt P03372). Briefly: qHTS assay to identify small molecule agonists of the estrogen receptor alpha (ER-alpha) signaling pathway in the presence of an antagonist (AID 1259383; calls by dose curve; further: top concentration of the series differs between compounds; nearly all actives have a fitted effect of over 15% in size). The method in brief: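 Quantitative HTS confirmation: compounds titrated at 15 concentrations onto estrogen-deprived VM7Luc4E2 cells carrying a four-ERE luciferase construct, with ICI-182,780 present at 10.0nM final. Signal is luminescence after 22hr exposure.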

The target of test [4] is Thyrotropin receptor (Homo sapiens) (UniProt P16473). Kind of test: qHTS assay to identify small molecule antagonists of the thyroid stimulating hormone receptor (TSHR) signaling pathway (AID 1259385; calls by dose curve; further: nearly all actives have a fitted effect of over 20% in size). The method in brief:
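TSHR-HEK293 cells (800/well) plated 18 h, then compounds with Ro20-1724 and TSH at 1.5 ng/mL final, 30 min at room temperature. cAMP quantified by HTRF (cAMP-d2/anti-cAMP-cryptate, 1 h); 15 concentrations in triplicate.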

Test [5] addresses Progesterone receptor (Homo sapiens) (UniProt P06401). Kind of test: qHTS assay to identify small molecule antagonists of the progesterone receptor (PR) signaling pathway (AID 1346795; active means well fitted inhibition curve with a large enough effect in the signal ratio in the repeat runs, not every such curve was filed as active; the % refers to the signal ratio; further: potency means the concentration at half of the fitted maximal effect). The gist of the method: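 In HEK293T cells bearing the PR-UAS-bla reporter, compound effects on promegestone-driven (1 nM) beta-lactamase expression are assessed after 16 hr using a fluorescent FRET substrate incubated 2 hr at room temperature.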

The nature of test [6]: qHTS assay to identify small molecule agonists of the progesterone receptor (PR) signaling pathway - cell viability counter screen (AID 1346799; calls by dose curve; further: nearly all actives have a fitted effect of over 45% in size). The gist of the method: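 Here, 3,000 PR-UAS-bla HEK293T cells per well were treated with compounds for 16 hr after a 6 hr preincubation at 37C and 5% CO2; cell viability is the CellTiter-Glo luminescence signal.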
Test [7] is described as follows: qHTS assay to identify small molecule antagonists of the TGF-beta/Smad signaling pathway - cell viability counter screen (AID 1346824). Further: nearly all actives have a fitted effect of over 50% in size. The method in brief: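 SBE-bla HEK 293T cells, incubated overnight, then compound plus 0.25 ng/mL TGF-beta1 (stock added) for 5 hr at 37 C. Viability was read in the same wells by CellTiter-Glo luminescence after 30 min at room temperature.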

Test [8] can be described thus: qHTS assay to identify small molecule agonists of the TGF-beta/Smad signaling pathway - cell viability counter screen (AID 1346829). Further: top concentration of the series differs between compounds; nearly all actives have a fitted effect of over 45% in size. The gist of the method:
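Compound-treated SBE-bla HEK 293T cells (5 hr, 37 C) were assessed for viability with CellTiter-Glo in parallel with the reporter read.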

Test [9] is described as follows: qHTS assay to identify small molecule agonists of the androgen receptor (AR) signaling pathway in the presence of an antagonist - cell viability counter screen (AID 1259379). Further: nearly all actives have a fitted effect of over 25% in size. Further: potency means the concentration at half of the fitted maximal effect. The gist of the method:
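MDA-kb2 viability measured by CellTiter-Fluor fluorescence in the same wells as the luciferase signal; nilutamide 3.0uM final; 15-point compound titration; 16 hr at 37C.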

Test [10] in a line: qHTS assay to identify small molecule antagonists of the progesterone receptor (PR) signaling pathway - cell viability counter screen (AID 1346798). Further: series mostly up to about 92 µM; nearly all actives have a fitted effect of over 50% in size. The gist of the method:
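Following a 4 hr attachment, PR-UAS-bla HEK293T cells in charcoal-stripped FBS medium were exposed to compounds with R5020 for 16 hr; CellTiter-Glo was added and luminescence read after 30 min at room temperature.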

A short description of test [11]: qHTS assay to identify small molecule agonists of the TGF-beta/Smad signaling pathway (AID 1346859; active means well fitted activation curve with a large enough effect in the signal ratio in the repeat runs, not every such curve was filed as active; the % refers to the signal ratio; further: series mostly up to about 77 µM). The gist of the method: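 Each well held 4,000 SBE-bla HEK 293T cells incubated overnight before compound addition; 5 hr later the cleavable FRET substrate went on for 2 hr at room temperature, and fluorescence was read at two emissions.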
Test [12] has as its target Thyrotropin-releasing hormone receptor (Homo sapiens) (UniProt P34981). Kind of test: qHTS assay to identify small molecule antagonists of the thyrotropin-releasing hormone receptor (TRHR) signaling pathway (AID 1346877; active means well fitted inhibition curve with a large enough effect in the repeat runs, not every such curve was filed as active; further: series mostly up to about 51 µM). The method in brief: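 Overnight-plated (18 h, 37 °C) HEK293 cells expressing TRHR were dye-loaded 2 h, treated with compound, then stimulated with TRH at 1 nM final. Fluorescence intensity was captured every second for 3 min.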

For test [13] the target is unchanged. Briefly: qHTS assay to identify small molecule agonists of the thyrotropin-releasing hormone receptor (TRHR) signaling pathway (AID 1346891; calls by dose curve; further: series mostly up to about 58 µM). The gist of the method:
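Screening of agonists relied on calcium signalling in HEK293 cells expressing human TRHR: dye loading 2 h at 37 °C preceded compound addition and a 3-min fluorescence time course.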

Test [14] in a line: qHTS assay to identify small molecule agonists of the estrogen receptor alpha (ER-alpha) signaling pathway in the presence of an antagonist - cell viability counter screen (AID 1259386).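 Further: cells exposed to compounds for 22 h at 37 °C before the viability read; nearly all actives have a fitted effect of over 30% in size.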 Further: potency means the concentration at half of the fitted maximal effect. The method in brief:
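The test measures whether compounds kill ER-alpha reporter cells (VM7Luc4E2) under antagonist co-treatment (ICI-182,780, 10.0nM). Fluorescence from CellTiter-Fluor is read after a 22hr exposure.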

Test [15] has as its target Progesterone receptor (Homo sapiens) (UniProt P06401). Kind of test: qHTS assay to identify small molecule agonists of the progesterone receptor (PR) signaling pathway (AID 1346784; calls by dose curve; further: nearly all actives have a fitted effect of over 30% in size). The method in brief:
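Compounds were tested for PR agonism in HEK 293T cells bearing a beta-lactamase gene under UAS control. Treatment lasted 16 hr at 37C; signal came from fluorescence of a FRET substrate.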

Test [16] can be described thus: qHTS assay to identify small molecule agonists or antagonists of the thyroid stimulating hormone receptor (TSHR) signaling pathway - wild type cell line counter screen (AID 1259384; calls by dose curve). The method in brief: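 Wild-type Hek293 cells, 800/well, 18 h at 37C, then compound with Ro20-1724 for 30 min RT. cAMP by HTRF (cAMP-d2/anti-cAMP cryptate), 1 h RT, fluorescence read. 15 concentrations, triplicates.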

Test [17] deals with Androgen receptor (Homo sapiens) (UniProt P10275). Briefly: qHTS assay to identify small molecule agonists of the androgen receptor (AR) signaling pathway in the presence of an antagonist (AID 1259381; calls by dose curve; further: nearly all actives have a fitted effect of over 15% in size). The gist of the method:
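Luminescent ONE-Glo read, 30min at room temperature, follows 16hr compound exposure (15 concentrations) of MDA-kb2 cells at 37C, 0% CO2, with nilutamide added at 3.0uM final.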

Chain of Thyrotropin-releasing hormone receptor (Homo sapiens) (P34981 whole entry, looked up): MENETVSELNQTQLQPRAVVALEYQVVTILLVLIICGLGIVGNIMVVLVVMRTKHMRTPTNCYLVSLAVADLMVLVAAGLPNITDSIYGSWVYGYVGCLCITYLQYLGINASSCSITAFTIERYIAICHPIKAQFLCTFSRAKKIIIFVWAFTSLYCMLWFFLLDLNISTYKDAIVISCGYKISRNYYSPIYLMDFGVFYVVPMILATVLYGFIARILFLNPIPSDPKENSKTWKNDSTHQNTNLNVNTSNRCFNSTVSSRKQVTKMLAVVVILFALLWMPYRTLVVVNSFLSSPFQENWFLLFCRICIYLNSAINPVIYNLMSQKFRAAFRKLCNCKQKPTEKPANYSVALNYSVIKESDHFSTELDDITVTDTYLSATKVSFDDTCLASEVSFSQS
Chain of Progesterone receptor (Homo sapiens) (P06401 whole entry, looked up): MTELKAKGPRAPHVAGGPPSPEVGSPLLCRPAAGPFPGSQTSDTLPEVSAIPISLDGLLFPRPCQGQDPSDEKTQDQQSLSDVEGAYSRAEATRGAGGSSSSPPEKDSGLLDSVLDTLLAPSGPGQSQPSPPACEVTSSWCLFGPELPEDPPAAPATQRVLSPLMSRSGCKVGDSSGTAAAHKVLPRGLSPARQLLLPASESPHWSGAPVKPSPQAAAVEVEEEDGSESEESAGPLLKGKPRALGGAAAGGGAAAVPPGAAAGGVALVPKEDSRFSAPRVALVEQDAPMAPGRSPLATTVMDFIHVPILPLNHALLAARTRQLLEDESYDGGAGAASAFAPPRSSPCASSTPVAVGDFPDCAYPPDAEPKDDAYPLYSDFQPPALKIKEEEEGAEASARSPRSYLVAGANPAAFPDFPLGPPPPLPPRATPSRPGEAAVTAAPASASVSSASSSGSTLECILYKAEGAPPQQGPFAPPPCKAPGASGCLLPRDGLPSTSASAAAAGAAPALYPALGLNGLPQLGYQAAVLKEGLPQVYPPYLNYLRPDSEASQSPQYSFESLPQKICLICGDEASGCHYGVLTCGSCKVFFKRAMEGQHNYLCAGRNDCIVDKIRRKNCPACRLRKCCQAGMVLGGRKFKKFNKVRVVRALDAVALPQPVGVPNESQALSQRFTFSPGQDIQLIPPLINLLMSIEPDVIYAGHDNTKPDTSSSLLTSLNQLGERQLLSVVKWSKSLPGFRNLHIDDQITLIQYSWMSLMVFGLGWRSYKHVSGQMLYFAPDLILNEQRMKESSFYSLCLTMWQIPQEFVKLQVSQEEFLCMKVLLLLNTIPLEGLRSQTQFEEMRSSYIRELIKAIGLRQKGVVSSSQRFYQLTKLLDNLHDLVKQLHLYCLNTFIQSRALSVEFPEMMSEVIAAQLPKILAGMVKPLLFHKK
Chain of Thyrotropin receptor (Homo sapiens) (P16473 whole entry, looked up): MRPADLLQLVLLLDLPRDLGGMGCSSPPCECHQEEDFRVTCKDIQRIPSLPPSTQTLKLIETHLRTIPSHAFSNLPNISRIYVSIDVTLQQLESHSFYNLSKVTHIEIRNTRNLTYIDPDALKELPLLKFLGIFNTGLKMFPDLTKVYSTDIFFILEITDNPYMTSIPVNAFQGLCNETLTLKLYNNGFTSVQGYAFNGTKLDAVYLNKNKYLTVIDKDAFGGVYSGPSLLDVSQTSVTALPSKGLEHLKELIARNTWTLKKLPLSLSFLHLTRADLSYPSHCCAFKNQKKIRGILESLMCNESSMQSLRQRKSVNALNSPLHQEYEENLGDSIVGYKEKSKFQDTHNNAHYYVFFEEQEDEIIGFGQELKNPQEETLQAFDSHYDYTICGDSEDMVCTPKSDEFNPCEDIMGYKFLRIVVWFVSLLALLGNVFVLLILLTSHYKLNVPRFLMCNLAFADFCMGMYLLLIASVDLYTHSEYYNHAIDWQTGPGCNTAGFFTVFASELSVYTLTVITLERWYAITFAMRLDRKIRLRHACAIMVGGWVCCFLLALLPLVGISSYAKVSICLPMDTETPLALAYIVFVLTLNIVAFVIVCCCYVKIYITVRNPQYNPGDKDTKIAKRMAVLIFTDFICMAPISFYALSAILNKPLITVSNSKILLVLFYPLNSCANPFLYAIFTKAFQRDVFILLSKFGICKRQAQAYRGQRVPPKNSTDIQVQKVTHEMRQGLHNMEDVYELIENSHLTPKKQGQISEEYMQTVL
Chain of Estrogen receptor (Homo sapiens) (P03372 whole entry, looked up): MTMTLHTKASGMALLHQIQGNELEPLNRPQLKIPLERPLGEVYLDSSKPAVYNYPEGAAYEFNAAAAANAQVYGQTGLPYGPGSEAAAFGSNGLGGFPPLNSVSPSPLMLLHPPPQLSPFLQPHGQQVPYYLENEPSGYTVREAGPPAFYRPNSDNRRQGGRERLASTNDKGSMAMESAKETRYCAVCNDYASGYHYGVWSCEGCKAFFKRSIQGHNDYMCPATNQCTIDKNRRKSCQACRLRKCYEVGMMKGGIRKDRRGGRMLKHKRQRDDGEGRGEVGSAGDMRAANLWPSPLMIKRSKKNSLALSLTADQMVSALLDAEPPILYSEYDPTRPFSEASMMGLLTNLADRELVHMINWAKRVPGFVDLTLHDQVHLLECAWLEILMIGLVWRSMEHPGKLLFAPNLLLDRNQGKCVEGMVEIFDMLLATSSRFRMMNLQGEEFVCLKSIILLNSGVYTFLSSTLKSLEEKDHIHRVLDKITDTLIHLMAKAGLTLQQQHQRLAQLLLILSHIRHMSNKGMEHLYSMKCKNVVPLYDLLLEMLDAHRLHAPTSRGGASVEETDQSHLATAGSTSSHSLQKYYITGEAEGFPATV
Chain of Androgen receptor (Homo sapiens) (P10275 whole entry, looked up): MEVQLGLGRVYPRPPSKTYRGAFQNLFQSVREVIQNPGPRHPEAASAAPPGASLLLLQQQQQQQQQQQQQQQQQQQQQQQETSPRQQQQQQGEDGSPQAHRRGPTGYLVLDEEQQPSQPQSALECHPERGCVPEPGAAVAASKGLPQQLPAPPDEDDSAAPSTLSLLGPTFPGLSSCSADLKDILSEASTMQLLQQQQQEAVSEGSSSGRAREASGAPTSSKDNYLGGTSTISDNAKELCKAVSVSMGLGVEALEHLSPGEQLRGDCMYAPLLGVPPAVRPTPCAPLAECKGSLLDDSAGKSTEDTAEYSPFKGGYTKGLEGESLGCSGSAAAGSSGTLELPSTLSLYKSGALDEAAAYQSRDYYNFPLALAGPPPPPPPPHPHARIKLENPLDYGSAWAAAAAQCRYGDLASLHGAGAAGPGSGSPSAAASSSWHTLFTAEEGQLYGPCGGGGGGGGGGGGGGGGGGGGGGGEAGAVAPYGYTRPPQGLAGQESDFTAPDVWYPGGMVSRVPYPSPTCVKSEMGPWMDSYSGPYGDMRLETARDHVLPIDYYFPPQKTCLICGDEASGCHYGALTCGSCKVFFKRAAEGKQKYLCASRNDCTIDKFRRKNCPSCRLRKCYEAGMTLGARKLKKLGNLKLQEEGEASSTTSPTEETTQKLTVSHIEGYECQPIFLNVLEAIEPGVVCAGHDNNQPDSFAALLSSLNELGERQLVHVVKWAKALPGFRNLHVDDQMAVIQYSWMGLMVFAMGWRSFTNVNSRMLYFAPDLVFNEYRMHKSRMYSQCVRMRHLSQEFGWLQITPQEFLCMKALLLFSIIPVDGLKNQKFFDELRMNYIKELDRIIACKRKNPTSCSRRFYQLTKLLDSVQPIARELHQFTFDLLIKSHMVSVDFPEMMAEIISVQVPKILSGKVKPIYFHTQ

On to `C#Cc1cccc(Nc2ncnc3cc(OCCOC)c(OCCOC)cc23)c1`, for which the Potency in test [1] is 2.66 µM (active). In addition, the Potency result in test [2], in test [3], in [4], in [5], in test [6] and in test [7] was “inactive” throughout. In addition, in test [8], the outcome was inactive.

For `ClCCOCCOCCCl`, the Potency entry in test [9], in test [1], in test [3], in [4], in [10] and in test [6] was “inactive” throughout. For the same compound, the Potency result in test [7], in test [11] and in [13] was “inactive” each time. Besides, the compound was called inactive in [8] and in [12].

`Nc1ccccc1S(=O)(=O)c1ccccc1`: the Potency result in [9], in [1], in [2], in test [4], in [14] and in test [15] was “inactive” in each case. Besides, the Potency result in test [11] is “inactive”. Also, the outcome in test [8] and in test [12] was inactive.

As for `CCC(Cl)CCC(Cl)C(Cl)CC(Cl)C(Cl)C(Cl)CCl` (stereo not drawn), the Potency result in [9], in test [1], in test [4], in test [14], in [10] and in [6] was “inactive” in each case. Besides, the Potency entry in test [7] and in test [13] was “inactive” each time. Further, the compound was called inactive in [8] and in test [12].

Turning to `CCNc1cc(O)ccc1C`, the Potency result in test [9], in [1], in [2], in test [3], in [16] and in test [14] was “inactive” in each case. The Potency result in [15], in [5], in [10], in [6], in test [7] and in test [11] was “inactive” in each case. The Potency entry in [13] was “inactive”. Further, the call in test [8] and in [12] was inactive.

As to `COc1ccc(S(=O)(=O)N2C(=O)[C@@](c3ccccc3OC)(N3C[C@H](O)C[C@H]3C(=O)N(C)C)c3cc(Cl)ccc32)c(OC)c1`, the figures for the Potency in [9], in [14] and in test [5] were 54.5 µM (active), 27.3 µM (active) and 54.5 µM (active), respectively. The Potency entry in test [17], in test [2], in test [3], in test [16], in [4] and in [7] was “inactive” in each case. Moreover, in test [13], the Potency entry was “inactive”. The compound was classed as inactive in test [8] and in test [12].

Take `CN(C)C(=O)NC1(c2ccccc2)CCN(CC[C@@]2(c3ccc(F)c(F)c3)CN(C(=O)c3ccccc3)CCO2)CC1`: the Potency entry in test [9], in [16], in test [4], in [14], in test [5] and in test [7] was “inactive” each time. In addition, the Potency entry in test [11] and in test [13] was “inactive” in each case. In addition, the Potency in test [1] is 71.4 µM (active). In [12], the compound was called inactive.

Take `O=C(O)c1ccc(-n2nc(-c3ccccc3O)nc2-c2ccccc2O)cc1`: the Potency result in [9], in test [1], in [2], in [3], in [14] and in test [15] was “inactive” in each case. The Potency result in test [7], in test [11] and in test [13] was “inactive” throughout. Also, the compound was called inactive in test [8] and in [12].

Consider `C=CC(=O)OCCOCCOCCOCCOC(=O)C=C`, for which the Potency is 61.4 µM (active) and 54 µM (active) in [9]; 54.8 µM (active) and 68 µM (active) in [14]. In addition, the Potency result in test [3], in test [16], in [4] and in test [11] was “inactive” throughout. The call in test [8] and in test [12] was inactive.

With `CC(C)Cc1ccc(C(C)C(=O)OCc2ccccn2)cc1` (stereo not drawn), the Potency entry in [9], in [1], in test [2], in test [3], in [16] and in [14] was “inactive” each time. Besides, the Potency result in [15], in [10], in test [7], in test [11] and in test [13] was “inactive” in each case. Further, the result in test [8] and in [12] was inactive.

For the compound `CCOC(=O)C1=C[C@]2(CC)CCCN3CCc4c(n1c1ccccc41)[C@@H]32`, the Potency result in [9], in [2], in test [3], in [4], in test [14] and in test [15] was “inactive” each time. The Potency entry in test [10], in test [6], in test [7], in test [11] and in test [13] was “inactive” each time. For the same compound, the Potency was 26.6 µM (active) in [1] and 23.7 µM (active) in test [5]. The call in test [12] was inactive.

`CC1=CC[C@H](C(C)C)C=C1`: the Potency result in test [9], in test [2], in test [3], in [14], in test [15] and in test [7] was “inactive” in each case. Besides, the result in test [8] was inactive.
